Data on 59 compounds can be found in PubChem BioAssay AID2685 (National Center for Advancing Translational Sciences (NCATS), 2010).

Structures are written as SMILES. Screen size: about 320,000 compounds; about 2,100 (0.66%) were called active. Roughly 53% stayed inconclusive and do not appear here. The call rests on the fitted dose curve; in most records, active means well fitted inhibition curve with a large enough effect in the signal ratio, with a control signal flat (not every such curve was filed as active); inconclusive means small, poorly fitted or top-dose-only effect, or effect the other way, or a change in a side signal; inactive means flat fitted curve, though single readings scatter; the % refers to the signal ratio. The sample as a whole holds a higher share of actives than the screen did.
Potency means the concentration at half of the fitted maximal effect.

The test can be described thus: qHTS Assay for Lipid Storage Modulators in Drosophila S3 Cells.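 On cell number change: cells counted by Cell Tracker Red CMTPX staining in the red channel.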 On lipid storage change, negative = inhibition: on the % scale 0 is the no-effect control and ±100 the full control effect. The note with it: BODIPY lipid droplet fluorescence, 18-24 h, cells fed with added oleic acid; cell number change: measured here: cell count max response; series mostly up to 46.1 µM; lipid storage change, negative = inhibition: at the top concentration. The gist of the method: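 Drosophila S3 cells got compounds at several concentrations plus oleic acid (400 uM solution). Laser-scanning cytometry with 488 nm excitation read lipid droplets at 500-530 nm and cells at 575-640 nm. Percent activity was relative to 20 uM Triacsin C.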
On to `CSc1nnc(-c2ccccc2)n1C`, for which the “lipid storage change, negative = inhibition” value is -1.83% (inactive) and the cell number change came to -0.435%.
Take `Cc1cc(Nc2ccc(F)c(F)c2)nc(-c2ccccc2O)n1`: the “lipid storage change, negative = inhibition” value was -1.55% (inactive) and the cell number change is -20.3%.
For `COC(=O)c1sc(NC(=O)C2c3ccccc3Oc3ccccc32)c(C(=O)OC)c1C`, the “lipid storage change, negative = inhibition” value was -0.563% (inactive) and the cell number change is 5.22%.
Turning to `COc1ccc(CC(=O)Nc2cccc(S(=O)(=O)N3CCCCC3)c2)cc1`, the “lipid storage change, negative = inhibition” value was 11.3% (inactive) and the cell number change amounted to -18.3%.
Regarding `CCC(=O)NC(C)c1cc(Cl)c2ccccc2c1O` (stereo not given), the compound was called inactive and the cell number change is -12.2%.
With `CC(=O)N1CCc2cc(S(=O)(=O)Nc3ccc(C)cc3)ccc21`, the result was inactive and the cell number change is 8.46%.
Regarding `COc1cc(/C=N/n2c(-c3cc(C)[nH]n3)n[nH]c2=S)ccc1O`, the call was inactive and the cell number change was 4.27%.
Regarding `C/C(=N/NC(=O)c1ccncc1)c1ccccc1`, the “lipid storage change, negative = inhibition” value was 27.6% (inactive) and the cell number change was -7.04%.
Take `Cn1cnnc1Sc1ccc(C(F)(F)F)cc1[N+](=O)[O-]`: the “lipid storage change, negative = inhibition” value is 5.81% (inactive) and the cell number change was found to be 20.3%.
In the case of `CC(=O)c1ccc(S(=O)(=O)NC2CCSc3ccccc32)cc1` (stereo not given), the “lipid storage change, negative = inhibition” value was 34% (inactive) and the cell number change amounted to 11.1%.
In the case of `Cc1ccc(N(CC(O)CN2CCCC2)S(=O)(=O)c2ccc(C)cc2)cc1` (stereo not given), the “lipid storage change, negative = inhibition” value was -22.3% (inactive) and the cell number change worked out at -13%.
As for `O=C(O)CCCCCNc1nc2ncn(Cc3ccccc3)c2c(=O)[nH]1`, the Potency was 32.6 µM (active) and the cell number change is -20%.
For `COc1cc(/C=C2\C(=N)N3N=CSC3=NC2=O)ccc1OS(=O)(=O)c1ccccc1[N+](=O)[O-]`, the “lipid storage change, negative = inhibition” value is -23.3% (inactive) and the cell number change is -11.4%.
For `Cc1cccc(COc2ccc(/C=N/NC(=O)c3nnn(-c4nonc4N)c3C)cc2)c1`, the result was inactive and the cell number change was determined as 11.5%.
With `CNC(=O)C1CC(=O)N(c2ccc(F)c(Cl)c2)C1` (stereo not given), the “lipid storage change, negative = inhibition” value is 13.9% (inactive) and the cell number change is 9.35%.
As to `Oc1[nH]c2ccccc2c1N=Nc1ccc(C(F)(F)F)cn1`, the “lipid storage change, negative = inhibition” value is -3.49% (inactive) and the cell number change was -7.88%.
As for `COc1ccc(/C(C)=N/NC(=O)CNC(=O)/C=C\c2ccco2)cc1`, the “lipid storage change, negative = inhibition” value is 6.78% (inactive) and the cell number change was 25.3%.
In the case of `CCC1CCCCN1CCCNC(=O)c1ccc(/C=C2/Sc3ccccc3NC2=O)cc1` (stereo not given), the Potency is 5.17 µM (active) and the cell number change is -7.79%.
For the compound `Cc1ccsc1C(=O)Nc1ccc2c(c1)OCCO2`, the “lipid storage change, negative = inhibition” value was 1.81% (inactive).
As to `O=S(=O)(NCc1ccccc1Cl)c1ccc(-n2cccn2)cc1`, the Potency was 16.4 µM (active) and the cell number change was -0.567%.
Regarding `CC(=O)Nc1ccc(/C=C(\C#N)C(=O)NC2CCCCC2)cc1`, the Potency is 20.6 µM (active) and the cell number change is 6.15%.
As for `COc1ccc(Cl)cc1C(=O)Nc1ccccc1N1CCCCC1`, the “lipid storage change, negative = inhibition” value is 24.2% (inactive) and the cell number change is 5.02%.
Consider `CCC(=O)N1CCN(c2ccccc2NC(=O)c2ccc(-c3cccc([N+](=O)[O-])c3)o2)CC1`, for which the “lipid storage change, negative = inhibition” value was 18.4% (inactive) and the cell number change amounted to 8.53%.
As to `Cc1c(NC(=O)c2n[nH]c(=O)c3ccccc23)c(=O)n(-c2ccccc2)n1C`, the “lipid storage change, negative = inhibition” value is -4.65% (inactive) and the cell number change was found to be 5.44%.
`CC(C)(C)c1cc(N2CCOCC2)n2ncc(-c3ccccc3)c2n1`: the “lipid storage change, negative = inhibition” value is 6.85% (inactive) and the cell number change is -9.44%.
Consider `COc1ccc(S(=O)(=O)NCCc2c[nH]c3ccc(Cl)cc23)cc1`, for which the Potency was 20.6 µM (active).
As for `Cc1ccc(NC(=O)COC(=O)C2CCC(=O)N2)c(S(=O)(=O)N2CCOCC2)c1` (stereo not given), the Potency was 3.66 µM (active) and the cell number change stood at 2.3%.
For the compound `CC1=NN(C(N)=S)C(=O)C1N=Nc1ccccc1C` (stereo not given), the “lipid storage change, negative = inhibition” value was 2.34% (inactive) and the cell number change was determined as 2.36%.
For the compound `Cc1ccc2c(n1)CC(C)(C)C/C2=N\O`, the “lipid storage change, negative = inhibition” value is 2.92% (inactive) and the cell number change amounted to 3.94%.
With `C=Cc1ccc(COC(=O)c2cn(CC)c3nc(C)ccc3c2=O)cc1`, the compound was classed as inactive.
Take `Nc1c(C(=O)Nc2ccc(S(=O)(=O)N3CCCC3)cc2)sc2nc3cc4c(cc3cc12)CCC4`: the “lipid storage change, negative = inhibition” value was -10.7% (inactive) and the cell number change was found to be 6.36%.
For `Cc1[nH]n(-c2ccccc2)c(=O)c1N=Nc1ccc2c(c1)OCO2`, in that order: -19.5% (inactive) and -5.87%.
Take `Cc1ccc(S(=O)(=O)N2CCC(C(=O)NCc3ccncc3)CC2)cc1`: the Potency was 18.4 µM (active) and the cell number change is 12.7%.
For the compound `O=C1C=C(NCCN2CCOCC2)CC(c2ccccc2)C1` (stereo not given), the “lipid storage change, negative = inhibition” value was 27.3% (inactive) and the cell number change is -2.43%.
Regarding `CCN(CC)c1ccc(/C=C(\C#N)C(=O)c2ccc(Br)cc2)cc1`, the Potency was 25.9 µM (active).
For the compound `COc1ccc(CCCC(=O)NC2CCCCC2)cc1`, the “lipid storage change, negative = inhibition” value is 18.2% (inactive) and the cell number change came to 0.276%.
`COc1cc(C(=O)N(Cc2ccc(C)o2)C2CCS(=O)(=O)C2)cc(OC)c1OC` (stereo not given): the compound was called inactive and the cell number change was -6.11%.
For `COc1ccc(N(C(=O)CNC(=O)c2ccco2)C(C(=O)NCC2CCCO2)c2ccccc2)cc1OC` (stereo not given), the outcome was inactive and the cell number change is 7.66%.
As to `O=C(CSc1nnc(-c2ccccc2)o1)NC1CC1`, the “lipid storage change, negative = inhibition” value was 2.05% (inactive) and the cell number change is -4.73%.
As for `COc1ccc(NC(=O)CCNS(=O)(=O)c2cc(Br)cnc2N)c(OC)c1`, the “lipid storage change, negative = inhibition” value was -15% (inactive).
For the compound `Cc1ccccc1NS(=O)(=O)c1ccc(C(=O)N2CCCCCC2)cc1`, the “lipid storage change, negative = inhibition” value is 24.1% (inactive) and the cell number change was found to be 4.54%.
For `Cc1ccc(CN2CCN(Cc3cnc(N4CCOCC4)s3)CC2CCO)cc1` (stereo not given), in that order: -24.1% (inactive) and -2.17%.
Consider `Cc1ccc(S(=O)(=O)N(CC(=O)N2CCCCC2)c2cccc(C)c2)cc1`, for which the compound was classed as inactive and the cell number change came out at -21.5%.
Regarding `COC(=O)c1ccc2c(=O)n(CCCCCC(=O)NC(C)C)c(=O)[nH]c2c1`, the compound was called inactive.
With `O=C1Nc2ccc(Br)cc2C12NNc1ccccc1O2` (stereo not given), the Potency was 23.1 µM (active).
`Cc1onc(-c2ccccc2)c1-c1ccnn1C(=O)NC(C)C`: the “lipid storage change, negative = inhibition” value is -0.97% (inactive) and the cell number change came to 15.2%.
On to `O=C(Cc1cccc(C(F)(F)F)c1)NCc1cccnc1`, for which the call was inactive and the cell number change is 16.2%.
Take `COc1ccc(CCC(=O)OCC(=O)Nc2sccc2C(N)=O)cc1`: the Potency was 6.51 µM (active) and the cell number change was -27.9%.
As to `O=C(CN1CCN(Cc2ccccc2Cl)CC1)N/N=C/c1cccs1`, the call was inactive and the cell number change was 19.5%.
With `O=C(Nc1ccc(C(F)(F)F)cc1)c1cccc(-n2cnnn2)c1`, the “lipid storage change, negative = inhibition” value was 19% (inactive) and the cell number change came to 8.84%.
For the compound `CCn1c(SCC(=O)N2CCCC2)nc2ccccc2c1=O`, the “lipid storage change, negative = inhibition” value is 8.17% (inactive) and the cell number change was -13.8%.
On to `CCCn1c(O)c(N=NC(=O)CNC(=O)c2cccnc2)c2ccccc21`, for which the “lipid storage change, negative = inhibition” value was 22.8% (inactive) and the cell number change came out at 6.42%.
With `CC(=O)c1cccc(NC(=O)/C=C/c2ccc([N+](=O)[O-])s2)c1`, the “lipid storage change, negative = inhibition” value was -0.322% (inactive) and the cell number change is -6.6%.
As for `CCOC(=O)c1c(NC(=O)c2ccc(C)cc2)sc2c1CC(C)(C)NC2(C)C`, the “lipid storage change, negative = inhibition” value was -18.8% (inactive) and the cell number change is -1.96%.
In the case of `Cc1ccsc1/C=N/n1cnnc1`, the “lipid storage change, negative = inhibition” value was -1.09% (inactive) and the cell number change was 4.23%.
On to `Cc1ccc(Cc2cnc(NC(=O)C3CCCO3)s2)cc1` (stereo not given), for which the Potency was 2.06 µM (active) and the cell number change is 15.9%.
In the case of `Cc1ccc(-c2cc(-c3ccccc3)c(C#N)c(Br)n2)cc1`, the “lipid storage change, negative = inhibition” value is 6.63% (inactive) and the cell number change is -11.3%.
As for `CCOc1cc(/C=N/NC(=O)c2ccncc2)ccc1OC(=O)c1ccccc1`, the Potency is 12.6 µM (active) and the cell number change is -17.2%.
Regarding `COc1ccc2c(c1)CCC(C)N2C(=O)C(=O)c1c[nH]c2ccccc12` (stereo not given), the “lipid storage change, negative = inhibition” value is 13.6% (inactive).
